Measurements reported in PubChem BioAssay AID602323 (The Scripps Research Institute Molecular Screening Center, 2012).
Unmarked numbers belong to inactive results. No rule for the calls is given here.

System: 80kDa SH
Experiment: serine hydrolase inhibition in mouse brain membranes, late-stage follow-up, selectivity assay for DAGLb inhibitor project, biochemical, gel-based competitive ABPP, fluorescence, set 2 (AID 602323)
Conditions: mouse brain membrane, at 1 µM, hits give high values

O=C(N1CCCCC1Cc1ccccc1)n1cc(-c2ccc(-c3ccccc3)cc2)nn1 (stereo unspecified) was tested, and the inhibition was 10%.
